Screening results deposited in PubChem by University of Kansas High Throughput Screening Laboratory.
A selection: hits, their analogues and other compounds. The true share with any hit is near 3.6%.
mHTT CaM bind: inhibitors of human mutant huntingtin-calmodulin interaction | P42858 | hit rate 3.6% among 190,000 | inhibition, % at 15 µM | AlphaScreen His-mHTT/GST-CaM binding, luminescence;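 also: 0% = both proteins with DMSO and 100% = one protein alone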
Pf apPOL inh: Pf-apPOL DNA polymerase inhibition; Recombinant Pf-apPOL, molecular beacon fluorescence, 1.5 h; inhibition, % at 10 µM; hit rate 0.25% among 210,000
* marks the source's active call; other numbers are inactive results; i = inactive; x = no result given. Rule as the data show it: active = inhibition above about 50%; inactive = the rest.

SMILES	mHTT CaM bind	Pf apPOL inh
COc1cc(C=C2Oc3c(ccc4c3CN(CCN3CCOCC3)CO4)C2=O)cc(OC)c1OC	89*	-36
Cc1nc(C(=O)NCc2ccc(N3CCCCC3)cc2)c(C)n1C1CCN(C)CC1	44	-7
CCOC(=O)c1ccc2nc(NC(=O)C3=COCCO3)sc2c1	-1	-1
C[C@@H](c1ccccc1)N1C[C@H](COCc2ccccc2)Oc2cc(N3CC[C@H](O)C3)ccc2S1(=O)=O	48	-8
Cc1ccc(NC(=O)C(=O)c2c(O)[nH]c3ccccc23)cc1Cl	4	-7
O=C(Cc1csc(NC(=O)c2ccsc2)n1)Nc1cccnc1	1	-5
O=S(=O)(Nc1ccccn1)c1ccc(Cl)cc1	-2	0
O=C(NCc1cccnc1)[C@@H]1CC=C[C@@H]2CCN(Cc3ccc(Cl)c(Cl)c3)C(=O)[C@@H]21	59*	-6
Cc1nc(CC(=O)NC2CCc3[nH]c4c(Cl)cccc4c3C2)c(C)s1 (stereo not drawn)	95*	-12
Cc1ccc(NS(=O)(=O)c2ccc(Cl)cc2)cc1	-22	5
COc1cccc(CN2CCCC(c3nncn3C)C2)c1 (stereo not drawn)	-6	-2
COC(=O)c1ccc(OCC2c3cc(OC)c(OC)cc3CCN2C(=O)c2ccc(OC)cc2)cc1 (stereo not drawn)	47	-4
O=C(Nc1ccc(N2CCCC2)cc1)C(Cl)(Cl)Cl	74*	-9
Cc1oc(C2CCC2)nc1C(=O)N1CCCN(C)CC1	0	3
COc1ccc(Oc2coc3c(CN4CCCCC4)c(O)ccc3c2=O)cc1	2	-2
Cc1cccc(C2=NN(c3ccc(Br)cc3)[C@@H](C(=O)N3CCOC3=O)[C@@H]2c2ccc(F)cc2)c1	76*	-7
COc1ccc(C(=O)N2N=C(c3cccc(Br)c3)CC2(O)C(F)(F)F)cc1 (stereo not drawn)	50*	0
CC(=O)Nc1ccc(Nc2nc(-c3ccccn3)cs2)cc1	92*	-7
COc1ccc(-c2nc3cc(C)ccc3o2)cc1N	34	6
Cc1cc(Sc2cc(C)c(O)c(C(C)(C)C)c2)cc(C(C)(C)C)c1O	15	x
COCCn1cc2c3c(cccc31)CN(C(=O)c1ccc(F)c(F)c1)CC2	61*	-2
COCCN1C(=O)c2ccccc2C(C(=O)N2CCCCC2)C1c1ccc(F)cc1 (stereo not drawn)	5	0
COc1ccc(C(=O)c2ccc(N3CCN(C)CC3)c([N+](=O)[O-])c2)cc1	17	-10
O=C(NCC(O)c1cccc2ccccc12)C(c1ccccc1)c1ccccc1 (stereo not drawn)	9	-5
COc1ccc(NC(=O)C2CCCN(C(=O)c3ccc(F)c(F)c3)C2)cc1OC (stereo not drawn)	39	-21
SMILES	mHTT CaM bind	Pf apPOL inh
O=S(=O)(N(Cc1ccccc1)[C@H](CO)Cc1ccccc1)N(Cc1ccccc1)[C@H](CO)Cc1ccccc1	0	-2
COc1ccc(-c2nc(-c3nnn(-c4ccc(F)cc4)c3C)no2)cc1OC	-6	-5
CC1=NN(c2nn[nH]n2)C(=O)/C1=C\c1cccs1	100*	x
COc1ccc(Br)c(OC)c1C(=O)NC(=O)Nc1cc(Cl)cc(Cl)c1	x	-4
CC(C)n1c(=O)c(NCc2cccc(F)c2)nc2ccncc21	-5	-22
Cc1ccc(-n2ccnc(NC(=O)c3ccc(F)cc3)c2=O)cc1C	6	-1
CC(=O)Nc1ccc(Nc2nc(-c3c(C)nc4ccccn34)cs2)cc1	21	-4
COc1cc(C(CCN2CCCC2)c2c(OC)cc(OC)c3c(-c4ccccc4)cc(=O)oc23)cc(OC)c1OC (stereo not drawn)	58*	-20
Cc1c(C)c2cc3c(-c4ccc(Cl)cc4)coc3cc2oc1=O	-1	91*
COc1ccc(Cl)cc1-c1nc(C=Nc2ccc(F)cc2)c(O)o1	15	1
Cc1ccccc1NC(=O)NC1CCN(C(=O)C2CC2)C1 (stereo not drawn)	-5	-4
CCN(Cc1ccccc1)S(=O)(=O)c1ccc(C(=O)Nc2nnc(CSC)o2)cc1	12	-13
CC(=O)N1CCN(CC(=O)N2N=C(c3cccc(C)c3)CC2c2ccc(C)cc2)CC1 (stereo not drawn)	82*	-5
CC1(C)C2CCC1(CS(=O)(=O)Nc1ccc(Cl)cc1)C(=O)C2 (stereo not drawn)	3	-6
O=C(Cn1[nH]c2c(cnc3ccc(Cl)cc32)c1=O)Nc1cccc(Cl)c1	21	0
Cc1cccc(NC(=O)Cc2nc(-c3ccccn3)n[nH]2)c1	99*	-12
CNC(=O)N1CCCC(c2cccc(C(=O)N3CCN(c4cccc(C)c4C)CC3)c2)C1 (stereo not drawn)	64*	-9
